HT1080-NT tox: kills 2HG-producing HT-1080-NT fibrosarcoma cells | HT-1080-NT fibrosarcoma viability, CellTiter-Glo ATP luminescence, 48 h | Potency, µM (doses to about 46.1 µM), usual class: cytotoxic | hit rate 1.6% among 360,000 | AID 686970;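 note: NT is the 2HG producing partner of a matched IDH1 knockdown line; nearly all actives have a fitted effect of over 55% in size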
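HT-1080-NT fibrosarcoma cells (2HG-overproducing), 750 cells/well in RPMI with 5% FBS, dosed after 2 h and incubated 48 h at 37C. CellTiter-Glo luminescence normalized to DMSO and no-cell wells; concentration-response curves fitted and classed.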
IL1B secr inh: inhibitors of inflammasome signaling (IL-1 beta secretion); activity change, % at 57.5 µM; hit rate 4.7% among 360,000; THP-1 LPS/ATP IL-1B secretion, AlphaLISA, 16 h; active compounds read low; in the data active = activity change below about -50%; inconclusive = mostly about -30% to -49%
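THP-1 cells pretreated 1 hr with compounds (up to 57.5 uM final), then stimulated with LPS (250 ng/mL final) plus ATP (1.25 mM final); secreted IL-1B measured by AlphaLISA after 16 hr, decreased signal indicating inhibition.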
HT1080 IDH1KD tx: kills HT-1080 cells with IDH1 knockdown. Potency, µM (top dose mostly 46.1 µM), most hits filed as cytotoxic. hit rate 2% among 360,000. HT-1080 IDH1 knockdown viability, ATP luminescence, 48 h. AID 686971
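Luminescent ATP read-out (CellTiter-Glo, 10 min at room temperature) after 48 h compound exposure at 37 °C gave viability of IDH1-knockdown HT-1080 cells. Activity was normalised to DMSO and cell-free wells, then fitted as concentration-response curves.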
DT40 TDP1 no CPT: qHTS for Inhibitors of human tyrosyl-DNA phosphodiesterase 1 (TDP1): qHTS in cells in absence of CPT. DT40 Tdp1-/- hTDP1 cells, no CPT, ATP luminescence, 48 h. Potency, µM (top dose mostly 46.2 µM), most hits filed as inhibitors. hit rate 15% among 420,000. AID 686978, 2013; note: nearly all actives have a fitted effect of over 55% in size
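Growth of hTDP1-complemented DT40 Tdp1-knockout cells is measured by ATP luminescence after at least 48 hr compound exposure at 37 °C, with DMSO substituting for the 20 nM CPT used in the parallel screen.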
TDP1 cell CPT: growth inhibition of DT40 Tdp1-/-;hTDP1 cells with camptothecin (screen for TDP1 inhibitors) | chicken DT40 Tdp1-/-;hTDP1 cells + 20 nM CPT, ATP luminescence, 48 h | Potency, µM (top dose mostly 46.2 µM), actives largely listed as inhibitors | hit rate 12% among 420,000; note: nearly all actives have a fitted effect of over 55% in size
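Cell growth measured by CellTiter-Glo luminescence after a minimum 48 h, 37 C compound exposure with 20 nM CPT in Tdp1-knockout DT40 cells stably expressing hTDP1, seeded 400/well; qHTS titration format.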
A number is an active result; . = inactive; ? = inconclusive; / = no result given; [ ] = dose if it differs, or a comment. Most compounds without a hit are left out; they make up all but 19% or so of the library. Unless noted, calls come from the whole dose curve; as a rule, active = well fitted curve in the direction sought with a large enough effect; inconclusive = small, poorly fitted or top-dose-only effect, or another doubt; inactive = no such curve, though single readings can be large; an effect the other way counts as inactive or inconclusive.

SMILES	HT1080-NT tox	IL1B secr inh	HT1080 IDH1KD tx	DT40 TDP1 no CPT	TDP1 cell CPT
Cc1ccc(NC(=O)Nc2nnc(SCC(=O)N3CCC(C)CC3)s2)cc1	/	/	/	23µM	?
N#C/C(=C\c1cn(Cc2ccccc2)c2ccccc12)C(=O)NCc1ccco1	.	.	.	?	?
CCOc1ccc(-c2cc(C(=O)O)c3ccccc3n2)cc1	?	.	11.2µM	?	?
CCNC(=O)C1CCCN(Cc2ccc(OCc3ccccc3)cc2)CC1 (centres undefined)	?	.	.	7.3µM	18µM
Cn1cc(C(=O)N/N=C/C(Br)=C/c2ccccc2)ccc1=O	21µM	?	?	2.3µM	3.3µM
CCN(C(=O)c1c(C)cc(=O)oc1C)c1ccc2c(c1)OCO2	.	.	.	.	.
CCc1c(C(=O)Nc2cc(C(=O)OC)ccc2C)csc1C	.	.	.	.	?
Cc1ccc(S(=O)(=O)N(C)C)cc1NC(=O)COC(=O)COc1ccccc1[N+](=O)[O-]	.	.	.	.	.
CCOc1cc(Cl)c(S(=O)(=O)NCCCn2ccnc2)cc1Cl	.	.	?	16.4µM	20.6µM
COc1cc(CCC(=O)Nc2ccc(S(=O)(=O)N3CCCC3)cc2)cc(OC)c1OC	.	.	.	?	.
COc1cc(OC)c(NC(=O)c2cc3ccccc3cc2O)cc1Cl	.	-78.2	.	?	10.3µM
CSc1nsc(SC)c1C(=O)N1CCN(S(=O)(=O)c2ccc(C)cc2)C1C (centres undefined)	.	.	.	23µM	?
CC1(C(=O)NCc2ccc(Cl)cc2)CCN1C(=O)c1cccc(F)c1 (centres undefined)	.	.	.	?	?
CCc1ccc(Nc2nnc(SCn3nnc4ccccc4c3=O)s2)cc1	.	.	.	?	?
CCOC(=O)c1c(C2CC2)csc1NC(=O)COC(=O)c1cc(OC)c(OC)cc1[N+](=O)[O-]	.	.	.	20.6µM	?
CCN(CC)S(=O)(=O)c1cc(NC(=O)Cn2cnc3ccccc3c2=O)ccc1C	.	.	.	?	?
CN1CCN(C2=C(NS(=O)(=O)c3cccs3)C(=O)c3ccccc3C2=O)CC1	?	.	?	21µM	16µM
CCOC(=O)N1CCN(CC(=O)Nc2ccccc2C(=O)Nc2ccccc2)CC1	.	.	.	?	?
CCN1CCN(c2ncnc3c2cnn3-c2ccccc2)CC1	.	.	.	.	.
O=C1CCC(C(=O)OCC(=O)N2N=C3/C(=C\c4ccccc4)CCCC3C2c2ccccc2)N1 (centres undefined)	.	.	.	21µM	?
CC(OC(=O)c1ccc(-n2cnnn2)cc1)C(=O)N(C)c1ccccc1 (centres undefined)	.	.	.	.	.
O=C(N1CCOCC1)N1CCN(S(=O)(=O)c2cccc([N+](=O)[O-])c2)CC1	.	.	.	.	.
COc1ccc2oc(=O)c(-c3csc(-c4ccc(Br)cc4)n3)cc2c1	/	/	/	.	.
COc1cc(/C=C2/SC(=S)N(CCC(=O)Nc3ccc(C(=O)O)cc3)C2=O)cc(OC)c1OC	.	?	.	.	.
Cc1ccc(S(=O)(=O)N(Cc2ccccc2)c2ccccc2C(=O)NCc2ccco2)cc1	11µM	-94	.[9.24 µM]	?	?
SMILES	HT1080-NT tox	IL1B secr inh	HT1080 IDH1KD tx	DT40 TDP1 no CPT	TDP1 cell CPT
Cc1ccc(C)c(S(=O)(=O)N2CCCC2CNC(=O)C(=O)NCc2ccccn2)c1 (centres undefined)	.	.	.	.	.
Cc1cc(N2CCN(c3ccccc3)CC2)nc(-c2ccccc2O)n1	.	.	.	?	?
CC(=O)Nc1cccc(Nc2nc(-c3ccccc3F)nc3ccccc23)c1	.	-52	?	?	?
COC(=O)C1=C(C)N(Cc2ccccc2)C(=NCc2ccc(OC)cc2)N[C@H]1c1cccc(F)c1	.	?	.	16µM	15µM
CC(C)(C)C1CCc2c(C(=O)NNC(=O)CCC(=O)O)csc2C1 (centres undefined)	.	.	.	.	.
CCOC(=O)c1cccc(NC(=O)N2CC(CC)Oc3ccccc32)c1 (centres undefined)	/	/	/	16.4µM	?
CCCCCCCCOC(=O)C[N+](C)(C)C/C=C(/C)Cl	.	.	.	10.3µM	16.4µM
CCOC(=O)c1c(-c2ccccc2)oc2ccc(OCC(O)CNCCN(C)C)cc12 (centres undefined)	18.4µM	-102.6	13µM	?	16.4µM
Cc1ccc(NS(=O)(=O)c2ccc(C(=O)N3CC(C)CC(C)C3)cc2)cc1 (centres undefined)	.	.	.	16µM	21µM
Cc1cccc(OCC(=O)Nc2ccc3c(c2)N(C)C(=O)c2ccccc2S3)c1	/	/	/	10µM	10µM
COCCCNC(=O)CSc1nc2ccccc2c(=O)n1Cc1ccc2c(c1)OCO2	.	.	.	.	.
CN1CCc2c(sc3c2C(=O)NC(c2ccccc2)N3)C1 (centres undefined)	.	.	.	23.1µM	?
COc1ccc(N/C(=C2\CCCC2=O)C2CCCCC2)cc1	.	.	.	?	?
COc1cc(C(=O)O/N=C2/C=C(C)C(=O)C=C2C)cc(OC)c1OC	.	.	.	2.06µM	8.2µM
CSc1nc(NCCOCCO)c2sc3nc(-c4ccco4)c4c(c3c2n1)CCC4	?	.	.[9.24 µM]	16µM	18µM
Cc1ccc(NC(=O)[C@@H]2CCCN2S(=O)(=O)c2ccc(Cl)cc2)cc1	.	.	.	?	21µM
CC(=O)N1CCN(S(=O)(=O)c2ccc(S(=O)(=O)N3CCCC(C)C3)cc2)CC1 (centres undefined)	.	.	.	.	.
Cc1cccc(N2CCN(C(=O)CCN3C(=S)NC(C)(C)CC3C)CC2)c1C (centres undefined)	.	.	.	?	?
CCc1ccc(CN(C)C(=O)c2cc(COc3ccc(-n4cncn4)cc3)on2)cc1	.	?	.	15µM	?
CCCCn1cnc2c(=O)[nH]c(N)nc21	/	/	/	.	.
CCCN(CCC)CCNC(=O)C1CCCN(S(=O)(=O)c2cccc3nsnc23)C1 (centres undefined)	/	/	/	.	.
CC(=O)Nc1cccc(-c2cc(NC=O)c3ncc(-c4cccc(C(C)=O)c4)n3c2)c1	?	.	?	21µM	?
COc1cc2nc(N3CCCN(C)CC3)nc(NC3CCNCC3)c2cc1OC	.	/	.	13µM	11µM
Cc1cc(CNCc2c(C(=O)N3CCCCCCC3)nc3ccc(Cl)cn23)nn1C	.	.	.	.	.
COC(=O)c1c(SCC(=O)Nc2ccccc2C(F)(F)F)[nH]c2ccc(Cl)cc2c1=O	/	/	/	29.1µM	20.6µM
CC1(C)CC(=O)C2=C(C1)N(c1ccccc1)C(N)=C(C#N)C2c1ccccc1 (centres undefined)	.	-50	.	.	.
CN1CCN(/C=N/c2c(C#N)cnn2C)CC1	.	.	.	.	.
COc1ccc(CCNc2nc(SCc3cccc(Cl)c3)nc3ccccc23)cc1OC	/	/	/	8.2µM	?
CCCOc1ccc(-c2c(C(=O)N/N=C/c3ccncc3)nnn2-c2nonc2N)cc1	?	-54	?	.	.

From PubChem BioAssay
